# Screens as filed in PubChem BioAssay.
# This is a sample that favours compounds with a hit; in the whole collection about 5.7% have one here.
# L3MBTL1 inh = inhibitors of human L3MBTL1; Q9Y468; AlphaScreen L3MBTL1–H3K9me1 peptide binding; Potency, µM (highest dose often 57.1 µM), for the others: at the top dose activity, negative = inhibition, actives largely listed as inhibitors; actives 0.66% (n = 230,000); AID 485360; note: potency is the fitted concentration of half-maximal effect; % is set by controls: 0 for no effect and ±100 for the full control effect; nearly all actives have a fitted effect of over 60% in size
#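 First, the protein-peptide complex forms for 30 min at room temperature (L3MBTL1 50 nM, biotinylated H3K9me1 peptide 75 nM). Next, compounds are pin-transferred and incubated 30 min. Finally, AlphaScreen beads are added and read after 30 min.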
# JMJD2A Tudor = JMJD2A Tudor domain (human) inhibition. O75164. AlphaScreen JMJD2A-Tudor / H3K4me3 peptide binding. Potency, µM (doses to about 114 µM), for inactives: at the top dose activity change, negative = inhibition, usual class: inhibitors. actives 4.4% (n = 390,000). AID 504339; note: potency is the fitted concentration of half-maximal effect; % is set by controls: 0 for no effect and ±100 for the full control effect; nearly all actives have a fitted effect of over 50% in size
# PI5P4K alpha inh = PI5P4K alpha (human) kinase inhibition; P48426; PI5P4Kalpha enzyme, ADP-Glo luminescence, 60 min; hits give low values; max response, %; actives 1.2% (n = 330,000); AID 652105; active = max response of -50% or lower; inconclusive = between -30% and -50%; inactive = -30% or higher; note: value at the top dose of about 77 µM; % is set by controls: 0 for no effect and ±100 for the full control effect
#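 Human PI5P4Kalpha with substrate in 0.038 M HEPES pH 7.4, 0.28 mM EGTA, 0.1% CHAPS, 5% DMSO; reaction started with 5 microM ATP (final), 60 min at room temperature. ADP formed read by ADP-Glo luminescence.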
# HP1b chromo inh = HP1-beta chromodomain-methylated histone interaction inhibition | Potency, µM (top dose mostly 114 µM), without a hit: top-dose activity change, negative = inhibition, most hits filed as inhibitors | actives 0.56% (n = 390,000) | AlphaScreen HP1-beta / biotin-H3K9me3 peptide binding | P83916; note: potency is the fitted concentration of half-maximal effect; nearly all actives have a fitted effect of over 70% in size
# Target sequence (P83916 whole entry, looked up): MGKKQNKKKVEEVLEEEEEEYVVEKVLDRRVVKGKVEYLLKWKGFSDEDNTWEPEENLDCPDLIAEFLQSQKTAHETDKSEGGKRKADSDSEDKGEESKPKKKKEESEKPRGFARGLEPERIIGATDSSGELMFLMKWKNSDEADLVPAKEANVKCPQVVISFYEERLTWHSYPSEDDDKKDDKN
#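 HP1-beta protein (50 nM final) preincubated 30 min at room temperature with biotinylated H3(1-18)K9me3 peptide (50 nM) in PBS pH 7.4, 0.01% Tween-20, then compound added for 30 min. AlphaScreen streptavidin donor/nickel chelate acceptor beads (10 ug/mL final), 30 min dark, luminescence read.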
# BAZ2B inh = blocks human BAZ2B; Q9UIF8; AlphaScreen BAZ2B-H3K14Ac peptide displacement; Potency, µM (series often up to 114 µM), for inactives: at the highest dose activity change, negative = inhibition, actives largely listed as inhibitors; actives 4.4% (n = 360,000); AID 504333; note: potency is the fitted concentration of half-maximal effect; % is set by controls: 0 for no effect and ±100 for the full control effect; nearly all actives have a fitted effect of over 60% in size
#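 In this displacement format the biotinylated H3(5-23) peptide acetylated at Lys14 serves as ligand at 50 nM, with BAZ2B at 50 nM in PBS pH 7.4 containing 0.01% Tween-20. Donor and acceptor beads are 10 ug/mL final.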
# KDM4E inh = blocks human JMJD2E demethylase activity; JMJD2E catalytic domain, FDH-coupled NADH fluorescence (FDH is formaldehyde dehydrogenase); AID 2147; actives 1.6% (n = 230,000); B2RXH2; Potency, µM (top dose mostly 57.1 µM), for the others: at the highest dose activity change, negative = inhibition, usual class: inhibitors; active = well fitted inhibition curve with a large enough effect, not every such curve was filed as active; inconclusive = small, poorly fitted or top-dose-only effect, or another doubt; inactive = no such curve, though single readings can be large or run the other way;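 note: potency is the fitted concentration of half-maximal effect; 0% = wells with enzyme and -100% = buffer wells without enzyme; nearly all actives have a fitted effect of over 50% in size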
# Target sequence (B2RXH2 1-337 limits assumed): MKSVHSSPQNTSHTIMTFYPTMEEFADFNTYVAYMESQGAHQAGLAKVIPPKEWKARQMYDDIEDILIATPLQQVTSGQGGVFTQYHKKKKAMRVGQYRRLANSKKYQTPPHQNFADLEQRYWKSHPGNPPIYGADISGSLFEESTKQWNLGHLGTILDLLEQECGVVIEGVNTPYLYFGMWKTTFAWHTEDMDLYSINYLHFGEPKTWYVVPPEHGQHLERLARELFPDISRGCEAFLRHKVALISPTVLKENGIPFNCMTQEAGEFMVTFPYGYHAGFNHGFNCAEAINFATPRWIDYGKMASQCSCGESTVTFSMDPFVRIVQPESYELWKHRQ
# Starred values were filed as active, the others as inactive; u = inconclusive; x = not tested or not shown; [ ] = another dose, or the depositor's remark. Unless noted, calls come from the whole dose curve; as a rule, active = well fitted inhibition curve with a large enough effect; inconclusive = small, poorly fitted or top-dose-only effect; inactive = no such curve, though single readings can be large or run the other way.
SMILES,L3MBTL1 inh,JMJD2A Tudor,PI5P4K alpha inh,HP1b chromo inh,BAZ2B inh,KDM4E inh
N#Cc1ccsc1NC(=O)CSc1nnnn1-c1ccc(O)cc1,-28.4%,-22.1%,-61.1*,18.6%,u,2.5%
CC(=O)NC(=S)NNC(=O)CCc1ccccc1,8.6%,u,-6.3,6.9%,-1.5%,3.6%
COc1ccc(-n2cc(C(=O)Oc3cc(C)cc(C)c3)c3ccccc3c2=O)cc1,x,-6.1%,x,13.4%[57 µM],-7.5%,x
O=C(NCC1CCN(C(=O)c2cccc([N+](=O)[O-])c2)CC1)c1cccc([N+](=O)[O-])c1,x,-9.2%,6.5,-14.0%,-1.3%,x
O=C(NN=C1c2ccccc2-c2ccccc21)c1ccccn1,-3.9%,u,x,11.2%,50.1µM*,2.3%
O=C(O)c1ccc(Cn2nnc3sc4c(c3c2=O)CCCC4)cc1,u,-15.8%,-11.9,5.5%,79.4µM*,u
Cc1ccc(C(=O)c2c(NC(=O)c3cccnc3)sc3c2CCCC3)cc1,-16.7%,56.2µM*,8.2,-31.3%,u,7.2%
COc1cc2c(cc1OC)C(O)=CC(=O)C2=O,x,x,-54.3*,x,x,x
CC(C)C(CCNCc1ccccn1)c1ccc(Cl)cc1 (stereo unspecified),x,20µM*,-5.7,11.4%,50.1µM*,x
CCOc1ccc(CCNC(=O)CN2CCN(Cc3ccc(Cl)cc3)C2=O)cc1OCC,x,-6.2%,x,31.7%,6.1%,x
Cc1ccc(N(CC(=O)Nc2ccc(F)cc2F)S(=O)(=O)c2cccs2)cc1,x,-13.7%,x,42.9%,x,x
Cc1cccnc1NC(=S)NC(=O)/C=C/c1ccco1,x,-10.3%,-15.9,28.6%,-21.3%,u
Cn1nc(C(=O)OCC(=O)Nc2ccc(S(N)(=O)=O)cc2)c2ccccc2c1=O,u,-8.8%,-0.7,56.5%,2.4%,8.4%
CN(C)CCNC(=O)C1CCN(c2ncnc3c2nc2n3CCCCC2)CC1,x,-20.8%,x,29.8%,1.9%,x
O=C(Cn1sc2ccccc2c1=O)Nc1ccc(Br)cc1,x,x,-83.1*,x,x,x
COc1cccc(C(=O)CSc2nnc(CNS(C)(=O)=O)n2-c2ccc(C)cc2)c1,-2.2%,17.8µM*,u,u,-24.1%,-18.8%
COc1ccc(N2CCN(C(c3ccccc3OC)c3nnnn3C3CCCC3)CC2)cc1 (stereo unspecified),-25.5%,56.2µM*,-3.7,u,44.7µM*,-12.4%
COc1cccc(NC(=S)N2CCn3cccc3C2c2cccnc2)c1 (stereo unspecified),-13.4%,-19.9%,5.0,-6.2%,50.1µM*,-0.1%
Cc1ccc(-c2c[n+](Cc3ccc(Cl)cc3)c3n2CCC3)cc1,3.3%,-10.1%,-5.0,-2.8%,-26.1%,1.2%
Cc1cccc(NC(=O)CSc2nc(-c3cccs3)cc(C(F)(F)F)c2C#N)c1,x,-4.9%,x,23.1%,0.2%,x
COC1=CC(=O)C(O)=C/C1=C\C=C\c1ccccc1,x,x,x,x,x,12.6µM*
Nc1c(-c2ccccc2)c(CSc2nc3ccccc3[nH]2)nn1-c1ccc(C(=O)O)cc1,-12.2%,22.4µM*,-26.4,u,9.9%,6.5%
CN1/C(=C\C=[N+](C)c2ccccc2)C(C)(C)c2ccccc21,-6.7%,35.5µM*,x,15.3%,-35.8%,-5.6%
C#CCOCCOCCOCCNc1nc(N2CCN(C(=O)[C@H](Cc3ccc(O)cc3)n3cc([C@@H](N)C(C)CC)nn3)CC2)nc(N2CCN(C(=O)[C@H](CCCCN)n3cc([C@@H](N)CC(C)C)nn3)CC2)n1 (stereo partly specified),-29.0%,x,x,x,79.4µM*,-12.5%
Cc1ccc(Cl)cc1N1CCN(C(=O)c2cnn(C)c2C2CCN(C(=O)OC(C)(C)C)CC2)CC1,x,-13.6%,x,21.9%,2.1%[57.1 µM],x
SMILES,L3MBTL1 inh,JMJD2A Tudor,PI5P4K alpha inh,HP1b chromo inh,BAZ2B inh,KDM4E inh
COc1ccc(NC(=S)Nc2ncccc2C)c(OC)c1,u,50.1µM*,x,u,39.8µM*,8.9%
COc1cc(-c2ccc3ncnc(NCc4nc(C)cs4)c3c2)cc(OC)c1OC,x,-32.6%,x,x,x,x
O=C(O)c1cccc(Cn2c(Cl)c(/C=N/NC(=O)c3ccco3)sc2=O)c1,x,-0.7%,-1.3,44.6%,-6.4%,x
Cc1cccc(C(=O)Nc2nnc(S(=O)(=O)N(C)Cc3ccc(Cl)cc3)s2)c1,x,-9.7%,x,38.0%,-14.2%,x
S=c1[nH]nc(-c2cccc3ccccc23)n1-c1cccnc1,5.5%,20µM*,-1.6,10.8%,-4.9%,-14.6%
C/C(=N\Nc1nc2ccccc2[nH]1)c1ccc(Cl)s1,-9.3%,u,-4.7,-10.5%,u,-2.3%
O=C(O)c1ccc(-c2ncc[nH]2)cc1,12.5%,20µM*,-26.8,5.3%,-0.4%,u
CCOC(=O)C1CCCN(C(=O)c2nn(-c3ccc(C)cc3)c(=O)n(C)c2=O)C1 (stereo unspecified),x,-6.4%,x,19.3%[57 µM],-1.7%,x
C=CCNCCCOc1ccc(Cl)cc1C(C)(C)C,6.2%,4.47µM*,25.1,u,39.8µM*,u
Cc1ccc2nc(Cl)c3cc(C(=O)NCCCN(C)Cc4ccccc4)sc3c2c1,x,u,x,-10.0%,22.4µM*,x
CCOc1ccc(-c2cc(OC(=O)c3ccc(OC)cc3)c3c(C)oc(C)c3c(=O)c2)cc1,x,-29.9%,x,17.1%,-32.1%,x
COc1ccc(N2CCN(CC(O)COc3ccc(C(C)(C)C)cc3)CC2)cc1 (stereo unspecified),x,79.4µM*,x,-1.4%,u,x
CCOc1ccc(-c2nn[nH]n2)cc1OCC,2.8%,-3.1%,-14.2,21.0%,7.8%,-3.3%
COCCn1c(SCC(=O)c2ccc(F)cc2)nnc1C(C)C,x,44.7µM*,-15.5,4.5%,-11.3%,u
COc1ccc(C2C(C(=O)Nc3ccccc3)=C(C)Nc3nc(-c4ccccc4)nn32)cc1OC (stereo unspecified),x,-17.2%,x,0.6%,-24.2%,x
c1ccc(CN2CCC(N3CCC(N4CCCCCC4)CC3)CC2)cc1,-12.3%,1.41µM*,1.7,-10.7%,u,x
C[n+]1c(/C=C/c2ccc3c(c2)OCO3)ccc2ccccc21,x,u,-3.5,-13.1%,u,u
Cn1cc(/C=C2\SC(=O)NC2=S)c2ccccc21,-5.7%,u,u,u,31.6µM*,-4.1%
C#CCOCCOCCOCCNc1nc(N2CCN(C(=O)[C@H](CCCCN)n3cc(C(N)COC(=O)C(F)(F)F)nn3)CC2)nc(N2CCN(C(=O)[C@H](CCCCN)n3cc(C(N)CC(C)C)nn3)CC2)n1 (stereo partly specified),x,x,x,x,79.4µM*,3.4%
CCCCN(C(=O)CSc1nnc(Nc2ccc(C)c(C)c2)s1)c1c(N)n(Cc2ccccc2)c(=O)[nH]c1=O,x,-20.7%,-69.3*,1.1%,-13.0%,u
Cc1ccccc1CC(=O)NC1CCCc2ccccc21 (stereo unspecified),14.9%,-0.7%,8.2,18.9%,u,x
O=C(COC(=O)c1cnccn1)c1ccccc1,x,-17.1%,1.8,28.0%,-9.9%,14.9%
Cc1ccc(N(C)C(=O)c2cc(S(=O)(=O)N3CCOCC3)cn2C)cc1,x,-22.4%,x,7.9%,-2.2%,x
